Test results as given in PubChem BioAssay AID2242 (National Center for Advancing Translational Sciences (NCATS), 2010).
About 720 (0.36%) of roughly 200,000 compounds were called active. Not shown: some 8% with an inconclusive outcome. Calls come from the whole dose curve; as a rule, active = well fitted activation curve with a large enough effect; inconclusive = small, poorly fitted or top-dose-only effect, or effect the other way, or another doubt; inactive = flat fitted curve, though single readings scatter. This is one part of the list.

Each molecule was assayed against Lysosomal alpha-glucosidase (Homo sapiens) (UniProt P10253) (assay: qHTS Assay for Activators of Human alpha-Glucosidase as a Potential Chaperone Treatment of Pompe Disease). Conditions: purified enzyme, 4-MU-alpha-glucoside fluorescence, 20 min; series mostly up to 76.9 µM.
How it was run: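 Compounds titrated up to 77 uM against 4 nM enzyme and 400 uM methylumbelliferyl substrate at room temperature, 20 min, pH 5.0. Basic stop, then 4-methylumbelliferone fluorescence (365/440 nm) normalized to no-enzyme and enzyme controls; Hill-equation AC50.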
Note: nearly all actives have a fitted effect of over 80% in size.
Potency is the fitted concentration of half-maximal effect.

Potency, active:
C=CCN(c1ccccc1)S(=O)(=O)c1cccc(C(=O)Oc2ccc3c(C)cc(=O)oc3c2)c1 35.5 µM
C=CCn1c(N)c(C(=O)OCC(C)C)c2nc3ccccc3nc21 35.5 µM
CCOC(=O)c1cnc2c(-c3ccc(F)cc3)cnn2c1C(F)(F)F 31.6 µM
Cc1nc2ccc(S(=O)(=O)Nc3ccc(-c4nc5cccnc5s4)cc3)cc2s1 35.5 µM
CCOP(=O)(OCC)c1nc(-c2cccc3ccccc23)oc1NCc1ccc(OC)cc1 35.5 µM
Cc1c2c(n3c(nc4ccccc43)c1C#N)N(CCN1CCOCC1)CC2 5.62 µM
Nc1c(C(=O)NCCN2CCOCC2)c2nc3ccccc3nc2n1CCc1ccccc1F 39.8 µM
Cc1ccc(S(=O)(=O)Nc2ccc(-c3nc4ccc(C)cc4s3)cc2)cc1 35.5 µM
CCC(C)NC(=O)CCC(=O)Nc1ccc2nc(N3CC(C)CC(C)C3)cc(C)c2c1 (centres undefined) 31.6 µM
CCOC(=O)c1c(N)n(CCOC(=O)c2cccs2)c2nc3ccccc3nc12 31.6 µM
COc1ccc(F)cc1CN1CCN(c2cc(C)nc3c4c(C)cc(C)nc4nn23)CC1 35.5 µM
Cc1cccn2c(=O)c3cc(C#N)c(=O)n(CC4CCCO4)c3nc12 (centres undefined) 10 µM
Cn1c(-c2cc3ccc(OC(=O)C(C)(C)C)cc3oc2=O)nc2ccccc21 39.8 µM
CCOC(=O)c1cc2c(=O)n3ccccc3nc2n(CCCOC)c1=NC(=O)c1cccnc1 35.5 µM
O=C(O)c1cc2c(s1)-c1ccccc1OC2 31.6 µM
N#Cc1c(C(F)(F)F)cc(-c2ccccc2)[nH]c1=O 35.5 µM
COC(=O)C1=C(C)NC2=C(C(=O)CC(C)(C)C2)C1c1ccccn1 (centres undefined) 35.5 µM
O=c1[nH]cnc2nc(-c3ccccc3)c(-c3ccccc3)nc12 35.5 µM
Cc1ccc(N(C)S(=O)(=O)c2cccc(C(=O)Oc3ccc4c(C)cc(=O)oc4c3)c2)cc1 31.6 µM
CCOC(=O)c1cc2c(s1)-c1c(C)cccc1OC2 35.5 µM
COc1ccc(-c2cn3cccnc3n2)cc1Br 35.5 µM
CCCOc1cc(N(CC)CC)ccc1/C=C(/C#N)c1nc2ccc(C)cc2[nH]1 35.5 µM
CCN1C=C(C(=O)OC)C(c2cccc(C)c2)C(C(=O)OC)=C1 35.5 µM
CCOCCCn1c(=NC(C)=O)c(C(=O)OCC)cc2c(=O)n3ccccc3nc21 39.8 µM
CCC(=O)Oc1ccc2c(c1)OC1(OC(C)=O)OC(C)CC1=C2C (centres undefined) 5.62 µM
CC(=O)Oc1ccc2c(C)c(CC(C)O)c(=O)oc2c1 (centres undefined) 39.8 µM
CCn1cc(-c2ccnc3cc(C(=O)O)nn23)c(C)n1 39.8 µM
O=c1oc2ccccc2cc1-c1nc2ccccc2o1 31.6 µM
Cc1c(Cc2ccccc2)c(=O)oc2c(CN(C)C)c(O)c(Cl)cc12 35.5 µM
Cc1cc(C)c2c(n1)nn1c(NCCCN(C)C)cc(C)nc21 39.8 µM
COc1ccc(-c2cn3cccnc3n2)cc1F 28.2 µM
CCC(C)n1c(-c2ccco2)nc2nc3ccccc3nc21 (centres undefined) 39.8 µM
COc1ccc(/C=C/c2nnc(NC(=O)COc3cccc(C)c3)s2)cc1 31.6 µM
Cc1cc(=O)[nH]c2cc(O)ccc12 35.5 µM
N#Cc1c(N)n(CCNC(=O)c2cccs2)c2nc3ccccc3nc12 35.5 µM
CCC(=O)c1ccc(/C=C/c2nc3ccccc3n2C)o1 35.5 µM
O=C(c1cc2c(s1)-c1ccccc1OC2)N1CCc2ccccc2C1 35.5 µM
CCC(O)CNc1nc(SC)nc2sc3c(c12)CCN(C)C3 (centres undefined) 28.2 µM
Cc1ccc(-c2cc(-c3ccccc3)c(C#N)c(N)n2)o1 35.5 µM
COc1ccc(-c2cc(C(F)(F)F)n3nc(C(=O)NCCN4CCOCC4)cc3n2)cc1 44.7 µM
CCCOc1ccccc1C1C(C(=O)OC)=CN(C(C)C)C=C1C(=O)OC 39.8 µM
CN(C)CCCNS(=O)(=O)c1ccc(N2CCC(c3ccc(Cl)cc3)=N2)cc1 35.5 µM
CC(C)Nc1oc(-c2cccc3ccccc23)nc1C#N 35.5 µM
Nc1c(S(=O)(=O)c2cccs2)c2nc3ccccc3nc2n1CCc1ccccc1 31.6 µM
CCN(CC)Cc1c(O)c(Cl)cc2c(C)c(C)c(=O)oc12 35.5 µM
CCCCc1cc(=O)oc2c(CN3CCCC3)c(O)c(Cl)cc12 31.6 µM
O=C(Cc1cc(=O)oc2cc(O)ccc12)NCC1CCC(C(=O)O)CC1 (centres undefined) 35.5 µM
CCCCC(NS(=O)(=O)c1ccc(C)cc1)C(=O)Oc1ccc2c3c(c(=O)oc2c1)CCC3 (centres undefined) 31.6 µM
CCN(CC)Cc1c(O)c(Cl)cc2c3c(c(=O)oc12)CCCC3 35.5 µM
COCCn1cc(C(=O)N2CCN(C)CC2)c2c3ccccc3n(C)c2c1=O 35.5 µM
CN(C)c1oc(-c2cccs2)nc1C#N 39.8 µM
CCCCNC(=O)CCC(=O)Nc1ccc2nc(N3CCC(C)CC3)cc(C)c2c1 39.8 µM
N=c1oc2ccc3ccccc3c2cc1-c1nnc2n1CCCCC2 35.5 µM
COC(=O)c1c(N)n(-c2ccc(NC(C)=O)cc2)c2nc3ccccc3nc12 28.2 µM
CSc1nnc(-c2cccn(Cc3ccccc3)c2=O)o1 35.5 µM
CCNc1nc(N)c(C(=C(C#N)C#N)c2ccccc2)s1 35.5 µM
O=C(O)C1C2C=CC(O2)C1C(=O)NCCCn1ccnc1 (centres undefined) 20 µM
CSc1nc2oc3c(c2c2nncn12)CC(C)(C)SC3 39.8 µM
CCCN(CC(=O)Nc1ccc(Cl)cc1Cl)C(=O)/C=C/c1cc(OC)ccc1OC 31.6 µM
